D2 ag-1 – agonists of human D2 dopamine receptor (beta-arrestin) | P14416 | DiscoveRx PathHunter D2 beta-arrestin, luminescence, 90 min; 100% = 57 uM dopamine signal | activation, % (test concentration not listed) | 360,000 tested, 0.084% active; in the data active = activation above about 40%; inconclusive = between about 15% and that limit
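DiscoveRx PathHunter D2 beta-arrestin cells (2,100/well) attached overnight, then compound-stimulated 90 min at 37 C in HBSS/10 mM HEPES/0.1% Tween-20 buffer; beta-galactosidase complementation read by luminescence after 1 h at ambient temperature. Dopamine 57 uM final (EC100) as control.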
D2 ag-2 – D2 dopamine receptor (human) agonism; HEK293 T-REx D2 cells, calcium flux agonist mode; activation, % at 2 µM; 340,000 tested, 0.53% active;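 active = activation over 3 SD above normal in the single-dose calcium agonist read, cut at about 30% in these data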; also: 0% is about no effect
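Tetracycline-induced HEK293 T-REx cells with force-coupled D2 receptor, plated overnight at 30 C, loaded with no-wash calcium dye. After a 10 s baseline, compound was pin-added and calcium flux read kinetically for 180 s; calcium rises flagged agonists.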
D2 antagonist – antagonizes the human D2 dopamine receptor; HEK293 TREx D2 cells, calcium flux, dopamine EC80; inhibition, % at 10 µM; 340,000 tested, 2% active; in the data active = inhibition above about 30%; inactive = below that, where a call was filed; also: 0% is about no effect
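Calcium flux kinetic readout in an inducible HEK293 TREx D2 line plated overnight at 30 C. After 180 s compound exposure, an EC80 dopamine challenge follows with another 180 s kinetic read to detect antagonism.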
D2 PAM-1 – human D2 receptor positive allosteric modulation; potentiation, % (no concentration beside the values); 360,000 tested, 0.23% active; P14416; DiscoveRx D2 beta-arrestin cells, luminescence, 90 min; 100% = 57 uM dopamine signal; in the data active = potentiation above about 50%; inconclusive = mostly about 30% to 49%
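PathHunter D2 cells, attached overnight at 37 deg C, received compound in DMSO plus dopamine at EC20 (50 nM final) for 90 min at 37 deg C. Beta-arrestin recruitment was read as luminescence after 1 h with detection reagent at ambient temperature.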
B2AR arrestin – beta2AR (human) beta-arrestin recruitment activity. AID 492947. 330,000 tested, 0.02% active. P07550. Potency, µM (titrated, usually from 46.1 µM), without a hit: top-dose activation, most hits filed as activators. beta-arrestin recruitment to beta2AR, cell-based reporter;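 also: potency is read from the fitted curve at half-maximal effect; 0% = DMSO controls and full agonism = EC100 isoproterenol or metaproterenol; nearly all actives have a fitted effect of over 65% in size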
D2 PAM-2 – positively modulates the human D2 dopamine receptor allosterically; P14416; HEK293 T-REx D2, calcium flux, EC20 dopamine potentiation; potentiation, % at 10 µM; 340,000 tested, 0.34% active; AID 485347;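 active = potentiation over 3 SD above the plate norm, cut at about 30% in these data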; also: 0% is about no effect
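Tetracycline-induced Hek293 Trex D2 cells, force-coupled to calcium, loaded with no-wash calcium dye. Compound added with 180 s kinetic read for agonism, then EC20 dopamine and a further 180 s read for potentiation.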
D3 arrestin ag – activates human D3 dopamine receptor beta-arrestin recruitment; shares compounds with D2 ag-2; DiscoveRx D3 beta-arrestin cells, luminescence, 90 min; Potency, µM (top dose mostly 76.9 µM), for the others: at the highest dose activation, actives largely listed as activators; 2,300 tested, 4% active; AID 720506;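 also: potency is read from the fitted curve at half-maximal effect; 100% = dopamine control response; nearly all actives have a fitted effect of over 70% in size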
Target sequence (P35462 whole entry, looked up): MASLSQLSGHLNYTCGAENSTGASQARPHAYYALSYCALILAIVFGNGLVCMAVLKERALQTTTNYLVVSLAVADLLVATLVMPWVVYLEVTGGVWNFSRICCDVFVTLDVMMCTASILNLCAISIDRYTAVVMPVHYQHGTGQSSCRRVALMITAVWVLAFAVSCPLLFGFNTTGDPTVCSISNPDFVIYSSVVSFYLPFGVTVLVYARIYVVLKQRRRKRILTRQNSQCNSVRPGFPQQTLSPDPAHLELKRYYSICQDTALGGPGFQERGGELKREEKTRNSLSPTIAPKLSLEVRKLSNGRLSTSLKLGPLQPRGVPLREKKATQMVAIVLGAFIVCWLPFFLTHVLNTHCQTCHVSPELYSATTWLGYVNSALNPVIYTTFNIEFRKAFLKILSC
D2 ag-3 – counter-screen for D3 agonists: human D2 dopamine receptor agonism; Potency, µM (top dose mostly 76.9 µM), without a hit: at the highest dose activation, usual class: activators; DiscoveRx PathHunter D2 beta-arrestin, luminescence, 90 min; response scale: percent relative to full dopamine signal; AID 720507; 2,300 tested, 5.9% active; shares compounds with D2 ag-2; also: potency is read from the fitted curve at half-maximal effect; % of control where 0% means no effect; nearly all actives have a fitted effect of over 70% in size
Active calls of the source: *; ? = inconclusive; · = not tested or not shown. Only some compounds are listed: those with a hit (about 2.4% of all), similar ones and a draw of the others. Unless noted, calls follow the shape of the dose curve; as a rule, active = well fitted activation curve with a large enough effect; inconclusive = small, poorly fitted or top-dose-only effect; inactive = flat fitted curve, though single readings scatter.

SMILES	D2 ag-1	D2 ag-2	D2 antagonist	D2 PAM-1	B2AR arrestin	D2 PAM-2	D3 arrestin ag	D2 ag-3
O=C(CN1CCc2ccccc2C1)Nc1cc(S(=O)(=O)N2CCOCC2)ccc1N1CCCC1	3	76*	83*	-39	0%	-41	-4%	11%
COc1ccc(NS(=O)(=O)c2ccc(C)c(C(=O)NCC(c3ccco3)N(C)C)c2)cc1 (centres undefined)	-2	1	23	-19	-3%	-4	·	·
c1ccc(CN2CCN(CCOCCOc3cccc4ccccc34)CC2)cc1	1	1	-5	-6	0%	-24	·	·
O=C(NCCCN1CCN(c2ccccc2F)CC1)C1CCC(=O)N1C1CCCC1 (centres undefined)	4	72*	66*	-5	-2%	-17	9%	?
CCc1ccc(OCC(O)CN2CCN(c3ccccc3)CC2)cc1 (centres undefined)	?	74*	109*	-12	0%	-13	?	?
Cc1ccc(NC(=O)C(C)OC(=O)COc2cccc(C(F)(F)F)c2)cc1S(=O)(=O)N1CCOCC1 (centres undefined)	-2	·	·	-3	·	·	·	·
CCN1C(=O)[C@H]2[C@@H](c3ccc(C)cc3)N3C(=O)N(c4ccc(C)cc4)C(=O)[C@@]3(Cc3ccc(Cl)cc3)[C@H]2C1=O	-3	45*	-18	2	-1%	-11	-10%	-4%
CCn1c(N2CCN(S(=O)(=O)c3ccccc3)CC2)nc2ccccc21	?	-1	20	-1	0%	19	?	19%
CC(C)(C)OC(=O)N1CCC(CNC(=O)c2ccc(F)cc2)CC1	3	32*	5	-4	0%	-20	-6%	1%
Cc1ccc2[nH]cc(C(=O)CN3CCN(c4ccccn4)CC3)c2c1	2	19	34*	-42	-2%	-28	10%	4%
CCCCCn1c(C(Cc2ccccc2)NC(=O)COC)nc2ccccc21 (centres undefined)	-6	0	-15	-5	0%	5	·	·
O=C(CCN1CCN(c2ccccc2)CC1)Nc1nccs1	14	71*	93*	-28	0%	-31	25%	16%
Cc1cccc(OCC(O)CN2CCN(c3ccccn3)CC2)c1C (centres undefined)	?	72*	78*	-21	0%	-21	21%	?
CSc1nc2ccccc2c(=O)n1C1CCOC(C)(C)C1 (centres undefined)	?	21	19	2	0%	8	19%	4%
O=C(NCCCN1CCN(CCCNC(=O)c2cccc(Cl)c2)CC1)c1cccc(Cl)c1	-2	-1	2	-24	-1%	-11	·	·
CCc1ccc(N2CC(C(=O)NCC(C)(C)N3CCOCC3)CC2=O)cc1 (centres undefined)	-4	0	-8	-9	0%	6	·	·
CCN1CCN(Cc2cc(=O)oc3ccc(Cl)cc23)CC1	-3	0	-4	-33	-1%	-14	·	·
CC(C)CC[n+]1ccccc1/C=C/c1ccc(N(C)C)cc1	-2	10	5	-10	-1%	11	10%	17%
CC1CCN(C(=O)c2[nH]c(C(F)(F)F)nc2-c2ccccc2)CC1	-3	·	·	1	·	·	·	·
COc1ccc(C(=O)c2ccc(Cl)c([N+](=O)[O-])c2)cc1	4	0	-8	2	-1%	-1	·	·
CC(C)c1ccc(S(=O)(=O)N2CCN(C(=O)c3cc([N+](=O)[O-])ccc3N3CCOCC3)CC2)cc1	-3	1	0	-7	0%	-4	·	·
OC(COc1cccc2ccccc12)CN1CCN(c2ccccc2)CC1 (centres undefined)	6	56*	65*	0	0%	-23	?	23%
O=S(=O)(NCCc1csc(-c2cccnc2)n1)c1cc(F)ccc1F	2	-1	39*	-6	-1%	1	1%	2%
COc1cccc(NC(=O)CN(C)C(=O)CCC(=O)c2cc(C)sc2C)c1	2	-1	-20	-10	0%	9	-4%	-2%
Cn1c(C(=O)NCc2cccc(Cl)c2)cc2oc3ccccc3c21	·	0	·	·	·	-1	·	·
SMILES	D2 ag-1	D2 ag-2	D2 antagonist	D2 PAM-1	B2AR arrestin	D2 PAM-2	D3 arrestin ag	D2 ag-3
CC(=O)Oc1ccc(/C=C2\N=C(C3CCCCC3)OC2=O)cc1	-1	0	8	-14	4%	1	·	·
CC(=O)Oc1cccc(C(=O)Nc2cccc(C(=O)Nc3ccccc3C(=O)O)c2)c1	3	1	5	0	0%	6	·	·
COc1ccc(C2OC(=O)CC2C(=O)NCc2ccc(F)cc2)cc1OC (centres undefined)	3	-1	7	-32	1%	7	-7%	-6%
COc1ccc(N(CC(=O)N2c3ccccc3CC2C)S(=O)(=O)c2c(C)nn(C)c2C)cc1 (centres undefined)	-3	0	-3	-8	0%	7	·	·
COc1ccc(N2CCN(C3CCCN(S(=O)(=O)c4ccccc4)C3)CC2)cc1 (centres undefined)	-3	1	-2	3	0%	12	·	·
CCCc1nnc(NC(=O)CCC(=O)N2CCN(CCOc3ccc(C)cc3)CC2)s1	0	-2	-2	3	0%	11	·	·
Cc1cc2oc(=O)cc(CN3CCN(S(=O)(=O)c4ccc5c(c4)OCCO5)CC3)c2cc1C	-3	-1	0	-4	0%	10	·	·
CC1(C(=O)Nc2ccccc2Cc2ccccc2)CCN1Cc1ccccc1Cl (centres undefined)	-3	·	·	-5	·	·	·	·
COc1ccc(OC)c(/C=N/c2c(-c3ccc(O)c(OC)c3)nc3ccccn23)c1	-6	·	·	-7	-1%	·	·	·
CCOC(=O)Cc1csc(NC(=O)c2csc(C)c2)n1	-2	61*	-16	-8	0%	-18	2%	5%
C=C(CC[C@@H](O)C(C)(C)O)[C@H]1CC[C@]2(C)[C@@H]1CCC1[C@@]3(C)CC[C@H](O)C(C)(C)C3CC[C@]12C (some centres undefined)	0	·	·	-8	0%	·	·	·

Screening data deposited in PubChem BioAssay by National Center for Advancing Translational Sciences (NCATS).
